# Screening results as filed in PubChem.
# Only some compounds are listed: those with a hit (about 0.82% of all), similar ones and a draw of the others.
# eLon inh: inhibitors of E. coli Lon protease, primary screen, biochemical, fluorescence polarization. inhibition, % at 7.94 µM. purified E. coli Lon protease. P0A9M0. 360,000 tested, 0.42% active; in the data active means inhibition above about 13%, passing the limit was not always enough;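 further: 0% = enzyme with probe and DMSO and 100% = no enzyme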
# Cardiac RTF inh: cardiac RTF calcium sensitivity inhibitors, primary screen, biochemical, IANBD-TnC fluorescence, EC70 calcium. inhibition, % at 7.15 µM. 340,000 tested, 0.12% active. AID 493244, 2011. IANBD-labeled cardiac RTF, Ca2+ fluorescence. Troponin I, cardiac muscle (Homo sapiens) + Troponin T, cardiac muscle (Homo sapiens) + …;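 active means inhibition above the mean inhibition of all tested compounds plus 3 SD, cut at about 17% in these data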;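 further: assay run at fixed EC70 calcium of 1.6 mM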
# Keap1-Nrf2 PPI: Keap1-Nrf2 protein-protein interaction inhibitors, primary screen, biochemical, fluorescence polarization, single point; AID 504523, 2011; 340,000 tested, 0.15% active; Keap1 Kelch-Nrf2 peptide fluorescence polarization, 1536-well; Kelch-like ECH-associated protein 1 (Homo sapiens), Q14145; inhibition, % at 9.4 µM; in the data active means inhibition above about 12%;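 further: human Keap1 Kelch domain with fluorescein labeled Nrf2 9mer peptide probe; 0% = neutral control wells and 100% = peptide positive control; higher means more block of Keap1 binding to Nrf2 peptide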
# Target sequence (Q14145 whole entry, looked up, the tested form may be a part): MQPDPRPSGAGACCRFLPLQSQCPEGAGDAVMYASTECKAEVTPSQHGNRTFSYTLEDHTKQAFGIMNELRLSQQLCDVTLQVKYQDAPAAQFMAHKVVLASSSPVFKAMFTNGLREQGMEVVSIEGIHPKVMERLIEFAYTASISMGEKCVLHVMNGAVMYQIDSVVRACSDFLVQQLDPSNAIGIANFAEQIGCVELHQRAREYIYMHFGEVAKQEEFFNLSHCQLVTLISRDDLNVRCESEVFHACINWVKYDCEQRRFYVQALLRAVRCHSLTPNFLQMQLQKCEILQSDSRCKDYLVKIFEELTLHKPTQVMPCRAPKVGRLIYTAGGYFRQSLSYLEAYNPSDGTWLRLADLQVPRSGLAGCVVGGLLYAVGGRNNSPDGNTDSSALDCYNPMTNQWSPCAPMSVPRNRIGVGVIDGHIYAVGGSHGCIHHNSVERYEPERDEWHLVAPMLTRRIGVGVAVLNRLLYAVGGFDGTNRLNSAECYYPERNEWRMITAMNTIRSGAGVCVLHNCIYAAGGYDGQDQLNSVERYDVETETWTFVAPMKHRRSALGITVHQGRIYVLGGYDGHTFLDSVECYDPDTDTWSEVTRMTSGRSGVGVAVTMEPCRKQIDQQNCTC
# LANA DNA inh: inhibitors of KSHV C-LANA binding to DNA, primary screen, biochemical, fluorescence polarization, FAM-LBS DNA, MBP-C-LANA, single point; inhibition, % at 9 µM; 340,000 tested, 0.078% active;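 active means highest replicate inhibition at or above 60% at 9 µM, even if other replicates fall short; inactive means all replicates below 60% inhibition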;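 further: 0% = neutral control wells and 100% = 4 µM acridine orange control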
# RTF Ca sens act: cardiac RTF calcium sensitivity activators, primary screen, biochemical, IANBD-TnC fluorescence, EC20 calcium. IANBD-labeled TnC RTF fluorescence at EC20 calcium; 0% EC20 calcium, 100% full calcium. Troponin I, cardiac muscle (Homo sapiens) + Troponin T, cardiac muscle (Homo sapiens) + …. activation, % at 7.2 µM. 340,000 tested, 0.24% active;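 active means activation above the mean over all tested compounds plus 3 SD, cut at about 30% in these data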;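 further: rise in fluorescence read as greater calcium sensitivity of cardiac thin filaments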
# RTF inh confirm: cardiac RTF calcium sensitivity inhibitors, confirmation, biochemical, fluorescence readout | shares compounds with Cardiac RTF inh | reconstituted cardiac thin filaments | inhibition, % at 7.15 µM | 360 tested, 8% active; in the data active means inhibition above about 18%
# * hit, by the source's call; i = inactive; . = no result shown.
SMILES,eLon inh,Cardiac RTF inh,Keap1-Nrf2 PPI,LANA DNA inh,RTF Ca sens act,RTF inh confirm
COC(=O)c1[nH]c2cccc(OC)c2c1NC(=O)CCN1CCC(C)CC1,-7,-6,-3,1,2,.
CCCNC(=O)CSc1nccn1Cc1ccc(OC)cc1,2,18*,5,2,3,-1
Cc1nnc(C)n1N,8,18*,-6,0,-1,-4
O=C(CN1C(=O)/C(=C2\SC(=S)N(CCS(=O)(=O)O)C2=O)c2ccccc21)Nc1cccc(Br)c1,-1,30*,-1,-1,-25,3
CCOc1ccc(CCNC(=O)CCNC(=O)c2ccco2)cc1OCC,2,-3,-3,0,-2,.
CCOC(=O)CSc1ccc2ccccc2n1,-2,-13,-3,-1,6,.
S=C1SCN(Cc2ccccc2)CN1Cc1ccccc1,-6,-2,-2,0,1,.
CCc1nc2ccc(C(=O)N3CCCC(C(N)=O)C3)cn2c1N(CCC(C)C)CCN(C)C (stereo unspecified),-2,.,.,.,.,.
Cc1ccc(N2CC(C(=O)N3CCN(c4ccccc4)CC3)CC2=O)cc1 (stereo unspecified),5,17*,0,1,4,-4
O=C1C(Cl)=C(NCc2ccco2)C(=O)c2ccccc21,-5,-3,-1,4,-3,.
N#Cc1ccc(N2CCc3ccccc3C2)c([N+](=O)[O-])c1,-12,188*,-5,-2,-2,-5
COc1ccc2c(c1)[n+](=O)c(C(C)=O)c(C)n2[O-],0,2,0,0,8,.
O=C1NC(=S)SC1=Cc1cccs1,-8,6,-3,-2,3,.
Cc1ccc2nc(NC(=O)COC(=O)CSc3nc(C)cc(C)n3)sc2c1,-1,19*,-1,-3,-2,-5
CN[C@H](CC(=O)O)C(=O)O,2,18*,-1,1,6,-2
CCn1c(=O)cc(SCC(=O)Nc2cccc(C)n2)c2ccccc21,3,18*,2,1,-4,-4
CSc1nc(-c2ccccc2)cc(C)c1C#N,4,18*,1,0,9,-10
COc1ccccc1NC(=S)N(Cc1ccccn1)Cc1ccccc1Cl,4,17*,2,1,-1,2
CN(C(=O)c1ccccc1C(=O)OCC(=O)c1ccccc1)c1ccccc1,12,-3,7,3,8,.
CCN1C(=O)[C@@H]2[C@@H]3CN(S(=O)(=O)c4ccc(C)cc4)[C@@H](c4ccccc4F)[C@@H]3C(=O)C[C@@H]2C1=O,-2,.,.,.,.,.
COc1ccc([N+](=O)[O-])cc1NC(=O)CSc1nncn1-c1ccccc1,-9,19*,2,1,-8,1
COc1ccc(C(=O)N2CCCC(c3cc(C(=O)Nc4ccccc4)no3)C2)cc1 (stereo unspecified),2,.,.,.,.,.
O=C(NCC1CCCO1)c1cccc2c1C(=O)c1ccc(N3CCC(Cc4ccccc4)CC3)cc1S2(=O)=O (stereo unspecified),-185,-162,0,6,61*,.
Cc1cc(/C=C(\C#N)c2nc3ccccc3[nH]2)c(C)n1C,9,-11,-3,3,-1,.
Cc1ccc(NC(=O)c2ncn(CCCN3CCN(c4ncccn4)CC3)n2)cc1C,1,-5,3,0,5,.
SMILES,eLon inh,Cardiac RTF inh,Keap1-Nrf2 PPI,LANA DNA inh,RTF Ca sens act,RTF inh confirm
C#CCN1C(=O)S/C(=C\c2ccc(-c3ccc(C(=O)O)cc3C)o2)C1=O,-16,0,-8,17,5,.
Cn1c(SCC(=O)N2c3ccccc3Sc3ccccc32)nc2ccccc21,7,19*,-3,0,6,-5
CCNC(=O)C1(C)CCCN(Cc2ccc3ccccc3c2Br)C1 (stereo unspecified),4,.,.,.,.,.
O=C(Nc1ccc(N2CCOCC2)c(S(=O)(=O)Nc2ccccc2Cl)c1)c1ccc(F)cc1,-6,24*,0,0,-9,1
O=C(Cc1ccccc1Cl)NCCCn1ccnc1,0,-8,-2,-4,1,.
CN(N)C(=S)Nc1ccc(Cl)cc1,1,18*,-2,0,3,-3
Cc1ccc(CC(=O)Nc2ccc(C(=O)N3CCCCC3)cc2)cc1,-5,1,-1,0,0,.
CCN1CCc2c(sc(NC(=O)Cc3ccccc3)c2C(N)=O)C1,-5,5,-1,0,-4,.
CC[n+]1ccccc1/C=C1\Sc2ccc(C)cc2N1C,4,-7,-4,-4,-2,.
CC(=O)Nc1ccc(S(=O)(=O)Nc2nc3ccccc3nc2Nc2ccc(C(=O)O)c(O)c2)cc1,14,2,4,90*,-6,.
O=C(O)c1ccc(-n2cccc2/C=C2/NC(=O)N(c3ccccc3)C2=O)cc1,-8,17*,4,46,-7,7
Cc1cccnc1NC(=O)C1CCCN1S(=O)(=O)c1ccc(Cl)cc1 (stereo unspecified),4,29*,-2,0,-5,-3
O=C1CCCC2=C1Sc1ccc(Cl)cc1N2,18,-9,-13,4,8,.
COc1ccc(COc2cc(-c3cccc(OC)c3)nc3ccc(NC(=O)c4ccc(N(C)C)cc4)cc23)cc1,-12,-4,-6,0,0,.
COCOCCn1cc(CN2CCS(=O)(=O)N(Cc3ccc(-c4ccc(Cl)c(Cl)c4)cc3)C(C(C)C)C2=O)nn1 (stereo unspecified),2,.,.,.,.,.
O=C(COc1ccccc1Cl)Nc1ccc2c(c1)OCO2,5,19*,-1,-1,-5,-3
O=C1NC(c2ccc3ccccc3c2)Nc2ccccc21 (stereo unspecified),-3,.,.,.,.,.
O=C1C2C(C(=O)N1Cc1ccco1)C1C=CC2C12CC2 (stereo unspecified),-2,-6,-3,-1,-3,.
O=[N+]([O-])c1ccc(OCc2cccc(COc3ccc([N+](=O)[O-])cc3)n2)cc1,-9,17*,-6,3,1,-4
COc1cccc(-n2c(SCc3cc(=O)oc4cc(O)c(O)cc34)nc3ccccc3c2=O)c1,-4,17*,1,2,-20,-2
Cc1ccc(C(=O)N2CCN(c3ccc(NC(=O)Cc4ccccc4)cc3)CC2)cc1,-5,18*,0,2,3,-5
COc1ccccc1NS(=O)(=O)c1cc(NC(=O)c2sccc2C)ccc1N1CCCC1,3,25*,-2,-1,-5,3
O=S(=O)(O)c1cccc2c(N=Nc3ccc(O)c4ncccc34)cccc12,4,37*,5,48,-40,10
